# TDP-43 tox inh – qHTS of TDP-43 Inhibitors: NCGC Sytravon Library Screen; yeast TDP-43 toxicity rescue, BacTiter-Glo growth, 24 h; Potency, µM (highest dose often 46.1 µM), most hits filed as activators; actives 0.45% (n = 45,000); active = well fitted activation curve with a large enough effect; note: 0% is about no effect; nearly all actives have a fitted effect of over 55% in size
#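 TDP-43-expressing yeast, pregrown in raffinose, seeded at OD600 0.02 in galactose medium with compound for 24 hr at 30 deg C. Growth read by BacTiter-Glo luminescence, so rescue of toxicity appears as activation.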
# Starred values were filed as active, the others as inactive; i = inactive. The entries come from a sample that favours hits as a whole. Potency is the fitted concentration of half-maximal effect.
SMILES,TDP-43 tox inh
COC(=O)c1cc2oc3ccccc3c2n1Cc1c(F)cccc1Cl,i
Cc1cc(C)c(S(=O)(=O)NCc2csc(-c3ccccc3)n2)c(C)c1,22µM*
COC(=O)c1ccc(N2C(=O)CC(N3CCOCC3)C2=O)cc1 (configuration not stated),16µM*
CCCNC(=O)COC(=O)c1c2c(nc3ccccc13)CCC2,i
COc1ccc(Cc2nc3c4cnn(-c5ccccc5F)c4ncn3n2)cc1,i
Oc1c(Cl)cc(Cl)cc1/C=C/c1ccc2cccc(O)c2n1,i
COc1cccc(N2CCN(C(=O)Nc3ccccc3Cl)CC2)c1,i
Cc1ccc(C)c(CN2C(=O)c3ccccc3S(=O)(=O)c3ccc(C(=O)N4CCN(c5ccccc5F)CC4)cc32)c1,i
COc1cc(Cl)cc(/C=C/c2ccc3ccccc3n2)c1OC(C)=O,13µM*
CN(CC1COc2ccccc2O1)C(=S)Nc1ccccc1F (configuration not stated),11µM*
O=C(NC(=S)NNC(=O)c1ccccc1O)c1cccnc1,i
COc1ccc(OC)c(/C=C(/C#N)c2nc(-c3ccc(-c4ccccc4)cc3)cs2)c1,i
Cc1cc[n+](CC(=O)Nc2nc3ccccc3s2)cc1,i
O=C(NNC(=S)NC(=O)c1ccc(F)cc1)c1cccnc1,i
COc1ccc(Cl)cc1C(=O)OCC(=O)NC1CCCC(C)C1C (configuration not stated),18µM*
O=C(N/N=C/c1ccccc1O)NC12CC3CC(CC(C3)C1)C2,i
COc1ccccc1N1CCN(c2c3c(nc4nncn24)CCC3)CC1,i
Cc1cccc(C)c1OCc1nc2c3cnn(-c4ccccc4F)c3ncn2n1,i
Cc1ccc(CSc2nnc(-c3ccco3)o2)cc1,13µM*
Cc1ccc2c(c1)C(O)(CC(=O)/C=C/C=C/c1ccccc1)C(=O)N2 (configuration not stated),i
Cc1ccsc1CN(C(=O)c1oc2cc(Br)ccc2c1C)C1CCS(=O)(=O)C1 (configuration not stated),i
COc1cc2c(cc1OC)CN(C(=O)Nc1ccccc1)CC2,i
CC(=O)c1c(C)[nH]c(C(=O)CSc2nnc(-c3ccco3)o2)c1C,i
Cc1cc(Cl)ccc1NC(=O)C1CCN(c2nnc(-n3c(C)ccc3C)s2)CC1,i
NC(=S)N/N=C/c1ccc(C23CC4CC(CC(C4)C2)C3)cc1,7.9µM*
SMILES,TDP-43 tox inh
NC(=O)c1nc(-c2ccc(F)c(F)c2)nc2c1[nH]c(=O)n2-c1cccc(Cl)c1,i
CC1CCCN(C(=O)COc2ccc(-c3ccccc3)cc2)C1 (configuration not stated),11µM*
CCn1c(-c2cc(-c3ccc(C)cc3)nc3ccccc23)n[nH]c1=S,i
Cc1ccc(-c2noc(CN(C)C(=O)c3ccoc3C)n2)cc1,i
Cc1ccc2nc(-c3ccsc3)c(Nc3ccc(Cl)cc3)n2c1,i
CC(C)(C)c1ccc(-c2nc(S(=O)(=O)c3ccccc3)c(N3CCOCC3)o2)cc1,i
CCOC(=O)c1c(NC(C)=O)c2c3c(sc2n1Cc1cc(C)ccc1C)CCCC3,i
CC1CN(C(=O)C(Sc2ccccc2)c2ccccc2)CC(C)O1 (configuration not stated),i
O=C(NCC1CCN(C(=O)c2c(F)c(F)c(F)c(F)c2F)CC1)c1c(F)c(F)c(F)c(F)c1F,18µM*
O=C(N/N=C\c1cccc([N+](=O)[O-])c1O)C1COc2ccccc2O1 (configuration not stated),10µM*
COc1ccc(Cl)cc1C(=O)OCC(=O)N1CCCC(C)C1 (configuration not stated),i
COc1ccc(-c2cc(C(F)(F)F)n3nc(C(=O)O)c(Cl)c3n2)cc1OC,i
O=C(NCc1ccccc1)C1CCN(C(=O)c2cnn(-c3ccccc3)c2-n2cccc2)CC1,i
Cc1sc(-n2cccc2)c(C(C)NC(=O)Nc2ccccc2Cl)c1C (configuration not stated),i
CCCN1C(=O)C(Cc2nc3ccccc3c(=O)n2CC)c2ccccc21 (configuration not stated),i
CN(C)C(CNc1ncnc2sccc12)c1ccccc1 (configuration not stated),i
C=CCN=c1scc(-c2ccc(F)cc2)n1/N=C/c1ccccn1,11µM*
CC1Cc2ccccc2N1C(=O)COC(=O)Cn1nnc(-c2ccccc2)n1 (configuration not stated),i
CCOc1ccc(CCNC(=O)CCc2c(C)nc3c4c(C)cc(C)nc4nn3c2C)cc1,i
N#CCCn1cc(C(=O)Nc2ccc([N+](=O)[O-])cc2)c(-c2cccs2)n1,i
CN(C)c1ccc(CN(Cc2ccco2)C(=O)COc2ccc(F)cc2)cc1,i
CCCCC(=O)NCc1ccccc1Cl,i
CC(C)Nc1nc(Nc2ccccc2Cl)c2sccc2n1,i
CC(=O)c1ccc(Sc2nnnn2-c2ccccc2)c([N+](=O)[O-])c1,20µM*
COc1ccc(OC)c(NC(=O)N2CCC3(CC2)Oc2ccccc2C(=O)N3Cc2ccccc2F)c1,i
SMILES,TDP-43 tox inh
CCN(CC)c1nc(Oc2ccc(C(=O)NN)cc2)nc(Oc2ccc(C(=O)NN)cc2)n1,i
CCCN1C(=O)c2ccccc2CC1(C)C(=O)NC1CCCCC1 (configuration not stated),i
CCOC(=O)c1c(-c2ccc(Br)cc2)csc1NC(=O)c1ccc(C(C)(C)C)cc1,i
C=CCn1c(-c2cc(-c3ccc(C)cc3)nc3ccccc23)n[nH]c1=S,14µM*
CCN(CC(=O)Nc1ccc(Cl)c(S(=O)(=O)N(C)C)c1)CC(=O)NC(C)C,i
Nn1c(=O)c2ccccc2n2c(SCc3ccccc3)nnc12,i
COc1cc(OC)c(NC(=O)N2CCc3cc(S(=O)(=O)N4CCC(C)CC4)ccc32)cc1Cl,i
O=C(Cn1c(=O)oc2cc(S(=O)(=O)N3CCCC3)ccc21)Nc1ccc(F)cc1F,i
CCn1c(C(=O)NCc2ccc(C)cc2)cc2sc(Cl)cc21,i
CCN(Cc1ccccc1)C(=O)COC(=O)c1n[nH]c2ccccc12,i
COC(=O)c1cc2sc(C)cc2n1Cc1ccc(Br)cc1F,i
CC(C)CCNC(=O)CN1C(=O)c2cccnc2Oc2ccccc21,i
COC(=O)c1ccc(COc2ccc(/C=N/O)cc2OC)o1,i
O=S(=O)(NCc1csc(-c2ccccc2)n1)c1cccc(F)c1,i
Cc1ccccc1-n1c(SCC(=O)Nc2ccc(Cl)cc2Cl)nc(O)cc1=O,i
O=[N+]([O-])c1ccc(Oc2ccc(/C=N/O)cc2)nc1,i
Cc1c(C(=O)NCc2cccc(Br)c2)oc2ccc3c(c12)C(=O)CC(C)(C)O3,i
CCCN(CC(=O)Nc1ccccc1Br)CC(=O)Nc1ccc(F)c(F)c1F,11µM*
CN(c1nc2ccccc2nc1Cl)S(=O)(=O)c1ccccc1,13µM*
Cc1ccc(-c2[nH]ncc2CN2CCN(C(=O)c3cccs3)CC2)cc1C,i
COc1ccc(CC(=O)OCC(=O)N2CCCC(C)C2)cc1 (configuration not stated),i
O=C(NCCc1nc2ccccc2n1Cc1ccc(Cl)cc1Cl)c1ccco1,i
CCOC(=O)Cc1ccc(NC(=O)NC(C)c2c(-n3cccc3)sc(C)c2C)cc1 (configuration not stated),i
COC(=O)Oc1ccc(/C=C/C(=O)OC(C)C)cc1OC(=O)OC,14µM*

# Assay outcomes (PubChem)
